# Results from PubChem BioAssay (Tox21).
# Where “and” joins values, the source holds several entries; their conditions need not be identical. Equal values may be shown once. Inconclusive results are not listed. A call without a number means that no potency is given here. Some compounds were tested as several samples or in several runs, with calls that do not always agree. Calls of active or inactive are those of the source. Unless noted, calls come from the whole dose curve; as a rule, active = well fitted curve in the direction sought with a large enough effect in the repeat runs; inconclusive = weak or mixed curves; inactive = no such curve, though single readings can be large; an effect the other way counts as inactive or inconclusive.
# Experiments:
# [1] = qHTS assay for small molecules that induce genotoxicity in human embryonic kidney cells expressing luciferase-tagged ATAD5 (AID 651632); note: nearly all actives have a fitted effect of over 15% in size
# Procedure, shortened: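 DMSO vehicle served as the control. HEK293T reporter cells, 16 hr at 37C, then 30 min Amplite at room temperature; ATAD5 induction is measured as luciferase activity.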
# [2] = qHTS assay for small molecule agonists of the p53 signaling pathway - cell viability (AID 651633; calls by dose curve; note: nearly all actives have a fitted effect of over 30% in size; note: potency is the fitted concentration of half-maximal effect)
# Procedure, shortened: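 Viability counter-read: CellTiter-Glo luminescence (30 min, room temperature) in the same p53RE-bla plates. These plates had been exposed to compounds for 16 h at 37 C.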
# [3] = qHTS assay for small molecules that induce genotoxicity in human embryonic kidney cells expressing luciferase-tagged ATAD5 - cell viability (AID 651634; calls by dose curve; note: nearly all actives have a fitted effect of over 25% in size; note: potency is the fitted concentration of half-maximal effect)
# Procedure, shortened: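 Here HEK293T cells with the ATAD5 luciferase reporter are incubated with test compounds for 15.5 hr, and cytotoxicity is then gauged by measuring protease activity in live cells using fluorescence.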
# [4] = qHTS assay for small molecule disruptors of the mitochondrial membrane potential - cell viability (AID 720634; calls by dose curve; note: nearly all actives have a fitted effect of over 20% in size; note: potency is the fitted concentration of half-maximal effect)
# Procedure, shortened: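 Viability of HepG2 cells is scored from ATP content by luminescence; cells are exposed to compound for 1 hr at 37 C and 5% CO2, then dosed with m-MPI dye before the CellTiter-Glo reagent.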
# [5] = qHTS assay for small molecule disruptors of the mitochondrial membrane potential (AID 720635); note: potency is the fitted concentration of half-maximal effect
# Procedure, shortened: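 Mitochondrial membrane potential tracked with Mito-MPS dye, red aggregates (ex 540/em 590 nm) against green monomers (ex 490/em 535 nm). Compound treatment 1 hr at 37C, dye 30 min in HepG2.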
# [6] = qHTS assay to test for compound auto fluorescence at 590 nm (red) in HepG2 cells (AID 720674)
# Procedure, shortened: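 We screened compounds on adherent HepG2 cells, incubating them for an hour at 37 C in 5% CO2 before reading emission at 590 nm under 540 nm excitation; values reflect equivalence to Rose Bengal sodium fluorescence.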
# [7] = qHTS assay to test for compound auto fluorescence at 535 nm (green) in HepG2 cells (AID 720675)
# [8] = qHTS assay to test for compound auto fluorescence at 460 nm (blue) in HEK293 cells (AID 720678)
# Procedure, shortened: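 Cells were seeded and left to adhere for 4-5 hr at 37C. Compounds were then pin-transferred. After an overnight incubation at 37C under 5% CO2, intrinsic fluorescence at 405/460 nm was measured and referenced to triamterene.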
# [9] = qHTS assay to test for compound auto fluorescence at 590 nm (red) in HEK293 cells (AID 720679)
# Procedure, shortened: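 Each well held 2,000 HEK293 cells in medium containing 10% dialyzed FBS. Following 4-5 hr attachment at 37C, 23 nL test compound or DMSO was added; plates sat overnight, and red fluorescence (540/590nm) was recorded.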
# [10] = qHTS assay to test for compound auto fluorescence at 535 nm (green) in HEK293 cells (AID 720680)
# [11] = qHTS assay to test for compound auto fluorescence at 460 nm (blue) in HEK293 cell free culture (AID 720681)
# Procedure, shortened: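 Blue fluorescence (Ex 405/Em 460 nm, triamterene-equivalent) was read immediately after pin transfer of compound or DMSO into medium (DMEM, 10% FBS) without cells.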
# [12] = qHTS assay to test for compound auto fluorescence at 535 nm (green) in HEK293 cell free culture (AID 720682)
# Procedure, shortened: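 No cells present: wells hold DMEM supplemented with 10% FBS, into which compound or vehicle is pinned. Green emission is then recorded (485 nm excitation, 535 nm emission) and scaled to fluorescein.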
# [13] = qHTS assay to test for compound auto fluorescence at 590 nm (red) in HepG2 cell free culture (AID 720684)
# Procedure, shortened: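 No cells present: MEM + 10% FBS only. Compound pinned in, red label read (540/590 nm). Activity = fluorescence equivalent to Rose Bengal sodium.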
# [14] = qHTS assay to test for compound auto fluorescence at 460 nm (blue) in HepG2 cell free culture (AID 720685)
# Procedure, shortened: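 Cell-free plates of MEM plus 10% FBS received 23 nL compound or DMSO vehicle; blue-channel (405/460 nm) intensity scored against triamterene as reference fluorophore.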
# [15] = qHTS assay to test for compound auto fluorescence at 535 nm (green) in HepG2 cell free culture (AID 720686)
# [16] = qHTS assay to test for compound auto fluorescence at 460 nm (blue) in HepG2 cells (AID 720687)
# Procedure, shortened: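 Blue-channel autofluorescence (Ex/Em 405/460 nm, triamterene-equivalent) was measured after 1 hr compound exposure at 37 C, 5% CO2. Cells were HepG2, plated overnight at 37 C in MEM plus 10% FBS.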
# [17] = target: Glucocorticoid receptor (Homo sapiens) (UniProt P04150); test: qHTS assay to identify small molecule agonists of the glucocorticoid receptor (GR) signaling pathway (AID 720691; active = well fitted activation curve with a large enough effect in the signal ratio in the repeat runs, not every such curve was filed as active; the % refers to the signal ratio)
# Sequence of Glucocorticoid receptor (Homo sapiens) (P04150 whole entry, looked up): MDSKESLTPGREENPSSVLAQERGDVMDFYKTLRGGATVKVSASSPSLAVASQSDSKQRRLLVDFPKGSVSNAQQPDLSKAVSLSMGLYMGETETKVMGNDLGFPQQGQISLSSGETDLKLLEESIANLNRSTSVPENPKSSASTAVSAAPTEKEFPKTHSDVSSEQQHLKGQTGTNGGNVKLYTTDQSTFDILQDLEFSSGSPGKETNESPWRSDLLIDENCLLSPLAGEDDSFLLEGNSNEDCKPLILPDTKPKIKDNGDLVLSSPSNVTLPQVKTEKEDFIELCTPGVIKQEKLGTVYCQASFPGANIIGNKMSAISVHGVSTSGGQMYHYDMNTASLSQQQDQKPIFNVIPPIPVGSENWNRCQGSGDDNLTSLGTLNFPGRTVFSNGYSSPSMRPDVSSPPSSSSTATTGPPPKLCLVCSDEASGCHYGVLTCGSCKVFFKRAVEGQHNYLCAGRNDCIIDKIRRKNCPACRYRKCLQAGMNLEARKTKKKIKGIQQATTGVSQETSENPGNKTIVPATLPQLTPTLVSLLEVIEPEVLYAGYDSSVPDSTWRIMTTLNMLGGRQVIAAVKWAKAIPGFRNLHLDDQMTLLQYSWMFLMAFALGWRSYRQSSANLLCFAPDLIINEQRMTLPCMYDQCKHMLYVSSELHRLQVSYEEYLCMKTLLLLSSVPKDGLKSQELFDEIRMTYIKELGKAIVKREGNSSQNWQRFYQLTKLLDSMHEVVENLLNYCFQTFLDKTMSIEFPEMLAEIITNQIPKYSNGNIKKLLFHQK
# Procedure, shortened: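 Compounds in DMSO, alongside positive controls, were added to GR-bla HeLa reporter cells and incubated 18 h at 37 C; GRE-driven beta-lactamase was detected by fluorescence after 2 h with FRET substrate at room temperature.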
# [18] = target: Glucocorticoid receptor (Homo sapiens) (UniProt P04150); test: qHTS assay to identify small molecule antagonists of the glucocorticoid receptor (GR) signaling pathway (AID 720692; active = well fitted inhibition curve with a large enough effect in the signal ratio in the repeat runs, not every such curve was filed as active; the % refers to the signal ratio; note: potency is the fitted concentration of half-maximal effect)
# Procedure, shortened: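 In a 1536-well cell format, compounds were added 4 h after seeding GR-bla HeLa cells, together with dexamethasone at 5 nM final; reporter activity was measured by FRET-substrate fluorescence following 18 h at 37 C.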
# [19] = qHTS assay for small molecule agonists of the p53 signaling pathway (AID 651631; calls by dose curve; note: nearly all actives have a fitted effect of over 15% in size)
# Procedure, shortened: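 Agonist mode screen using a stably integrated beta-lactamase gene under p53 response elements in HCT-116 cells. Compound exposure lasts 16 h at 37 °C; fluorescence intensity is measured following 2 h FRET substrate loading.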
# [20] = qHTS assay to test for compound auto fluorescence at 590 nm (red) in HEK293 cell free culture (AID 720683)
# Procedure, shortened: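 Red-channel autofluorescence of compounds in culture medium (DMEM, 10% FBS), no cells, measured at 540/590 nm. Rose Bengal sodium is the reference fluorophore for equivalence.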
SMILES,Potency [1],Potency [2],Potency [3],Potency [4],Potency [5],outcome [6],outcome [7],outcome [8],outcome [9],outcome [10],outcome [11],outcome [12],outcome [13],outcome [14],outcome [15],outcome [16],Potency [17],Potency [18],Potency [19],outcome [20]
Cc1cccc(N)c1N,inactive,inactive,inactive,inactive,21 µM (active) and 17.2 µM (active),inactive,inactive,inactive,inactive,inactive,inactive,inactive,inactive,inactive,inactive,inactive,inactive,inactive,,
Cc1cc(C)cc(C)c1,,,inactive,inactive,inactive,inactive,inactive,inactive,inactive,inactive,inactive,inactive,inactive,inactive,inactive,inactive,,,,
COP(=S)(OC)Oc1ccc([N+](=O)[O-])cc1,,inactive,,inactive and 54.5 µM (active),34.4 µM (active),inactive,inactive,,inactive,inactive,inactive,inactive,inactive,inactive,inactive,inactive,,,inactive,inactive
CC(C)(c1cc(Cl)c(O)c(Cl)c1)c1cc(Cl)c(O)c(Cl)c1,,61.1 µM (active),inactive,inactive,2.43 µM (active) and 2.73 µM (active),inactive,inactive,inactive,inactive,inactive,inactive,inactive,inactive,inactive,inactive,inactive,inactive,12.3 µM (active) and 6.92 µM (active),,
O=C(NC(=O)c1c(F)cccc1F)Nc1ccc(Cl)cc1,,inactive,inactive,inactive,inactive,inactive,inactive,,inactive,inactive,inactive,inactive,inactive,inactive,inactive,inactive,,,,
CCCCCc1cc(O)cc(O)c1,inactive,inactive,,61.1 µM (active),9.73 µM (active) and 7.7 µM (active),inactive,inactive,inactive,inactive,inactive,inactive,inactive,inactive,inactive,inactive,inactive,,,,
Oc1cc(Cl)c(Cl)cc1Cl,inactive,inactive,inactive,,5.96 µM (active) [middle of 4 runs],inactive,inactive,inactive,inactive,inactive,inactive,inactive,inactive,inactive,inactive,inactive,,,,
O=S(=O)(Oc1ccc(Cl)cc1)c1ccc(Cl)cc1,inactive,inactive,inactive,inactive,31 µM (active) and 12.2 µM (active),inactive,inactive,inactive,inactive,inactive,inactive,inactive,inactive,inactive,inactive,inactive,inactive,,,inactive
C#CCOS(=O)OC1CCCCC1Oc1ccc(C(C)(C)C)cc1 (stereo unspecified),,inactive,inactive,inactive and 3.86 µM (active),15.4 µM (active) and 24.3 µM (active),inactive,inactive,,inactive,inactive,inactive,inactive,inactive,inactive,inactive,inactive,inactive,43.7 µM (active),,inactive
CC(C)=CC1C(C(=O)OCc2coc(Cc3ccccc3)c2)C1(C)C (stereo unspecified),,inactive,inactive,,48.6 µM (active) and 61.1 µM (active),inactive,inactive,inactive,inactive,inactive,inactive,inactive,inactive,inactive,inactive,inactive,inactive,21.8 µM (active),,
Nc1ccc(-c2ccc(N)c(N)c2)cc1N,inactive,48.6 µM (active),inactive,inactive,216 nM (active) and 7.7 µM (active),inactive,inactive,inactive,inactive,inactive,inactive,inactive,inactive,inactive,inactive,inactive,,,,
Cc1ccc2c(c1N)C(=O)c1ccccc1C2=O,,inactive,12.2 µM (active),,480 nM (active) and 386 nM (active),inactive,inactive,inactive,inactive,inactive,inactive,inactive,inactive,inactive,inactive,inactive,inactive,,,inactive
NC(=S)Nc1ccccc1,inactive,inactive,inactive,,,inactive,inactive,inactive,inactive,inactive,inactive,inactive,inactive,inactive,inactive,inactive,inactive,inactive,,
CCC(C)c1ccc(O)cc1 (stereo unspecified),inactive,inactive,inactive,inactive,27.6 µM (active) and 24.3 µM (active),inactive,inactive,inactive,inactive,inactive,inactive,inactive,inactive,inactive,inactive,inactive,inactive,inactive,,inactive
Nc1ccc(-c2ccccc2)cc1,,inactive,inactive,,,inactive,inactive,,inactive,inactive,inactive,inactive,inactive,inactive,inactive,inactive,,,inactive,inactive
C=CCc1ccc(OC)cc1,,inactive,inactive,inactive,,inactive,inactive,,inactive,inactive,inactive,inactive,inactive,inactive,inactive,inactive,,,,inactive
C1=Cc2cccc3cccc1c23,inactive,inactive,inactive,inactive,,inactive,inactive,,inactive,inactive,inactive,inactive,inactive,inactive,inactive,inactive,inactive,inactive,,inactive
